Bioassay records (PubChem)
ROC1-CUL1 inh: blocks human RBX1-Cullin-1 di-ubiquitin formation; AID 1347404; in vitro K48 di-Ub FRET, acceptor:donor ratio, 45 min; 0.6% of 140,000 active; inhibition, % at 10 µM; P62877+Q13616; in the data active means inhibition above about 25%
Target sequence (P62877 whole entry, looked up): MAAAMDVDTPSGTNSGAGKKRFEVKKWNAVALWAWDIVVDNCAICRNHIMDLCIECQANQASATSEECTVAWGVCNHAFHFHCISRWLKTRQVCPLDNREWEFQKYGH
Target sequence (Q13616 whole entry, looked up): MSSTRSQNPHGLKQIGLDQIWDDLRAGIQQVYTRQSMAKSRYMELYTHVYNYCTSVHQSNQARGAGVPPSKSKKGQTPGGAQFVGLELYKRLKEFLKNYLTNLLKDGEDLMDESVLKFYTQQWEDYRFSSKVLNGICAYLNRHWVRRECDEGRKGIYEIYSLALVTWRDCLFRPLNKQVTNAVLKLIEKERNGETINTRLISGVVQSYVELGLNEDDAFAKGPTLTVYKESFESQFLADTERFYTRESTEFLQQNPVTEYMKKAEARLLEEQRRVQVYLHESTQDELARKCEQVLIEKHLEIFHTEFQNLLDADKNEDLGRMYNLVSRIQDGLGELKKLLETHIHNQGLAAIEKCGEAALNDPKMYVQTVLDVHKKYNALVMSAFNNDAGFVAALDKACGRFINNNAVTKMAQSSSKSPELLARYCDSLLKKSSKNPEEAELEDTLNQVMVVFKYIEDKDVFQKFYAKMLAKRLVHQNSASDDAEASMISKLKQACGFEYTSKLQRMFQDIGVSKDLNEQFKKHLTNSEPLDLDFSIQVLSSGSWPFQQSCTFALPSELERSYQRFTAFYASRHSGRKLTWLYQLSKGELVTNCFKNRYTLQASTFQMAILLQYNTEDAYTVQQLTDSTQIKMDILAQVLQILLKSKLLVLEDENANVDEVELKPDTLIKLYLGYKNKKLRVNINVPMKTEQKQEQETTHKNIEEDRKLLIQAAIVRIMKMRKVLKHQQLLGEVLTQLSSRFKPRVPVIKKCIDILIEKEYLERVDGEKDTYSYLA
Numbers stand for hits; - = inactive. The full list was thinned out, with hits kept by preference.

SMILES | ROC1-CUL1 inh
Cc1nn(C(C)C(=O)Nc2cccc(Cl)c2)c(C)c1[N+](=O)[O-] (stereo not given) | -
O=C(CN1CCN(C2CCCCC2)C(=O)C1=O)Nc1ccc(Cl)cc1 | -
O=C1NN(c2ccccc2)C(=O)/C1=C\c1cc(O)ccc1Br | -
COc1ccc(NC(=O)c2ccc(Nc3nc(-c4ccccc4)c4cc(Br)ccc4n3)cc2)c(OC)c1 | -
O=C1Nc2ccc(Br)cc2/C1=C\c1nc2ccccc2c(=O)n1-c1cccc(C(=O)O)c1 | 31.7
CCCNC(=O)c1ccc(C)c(NS(C)(=O)=O)c1 | -
CCCCCCCCN1C(=O)/C(=C\c2ccc(N(C)C)cc2)C(=O)N(CCCC)C1=O | -
CCc1ccc(NC(=O)CN2CCN(C3CCCCC3)C(=O)C2=O)cc1 | -
O=C1C(=O)N(c2nnc(SCc3ccc(F)cc3)s2)C(c2cccc(O)c2)C1C(=O)c1cc2ccccc2o1 (stereo not given) | -
CCCCNC(=O)N1CCN(Cc2ccccc2)CC1 | -
CC1=CC(C)=C2C=CC(=O)C(=O)C2O1 (stereo not given) | 99
c1ccc2c(c1)CCN(C1CCCN(Cc3ccon3)C1)C2 (stereo not given) | -
CN1C(=O)/C(=C/c2ccc(-c3ccc(C(=O)O)cc3)o2)SC1=Nc1ccc(C(=O)O)cc1 | 29
Cn1c(SCCc2ccccc2)nc2c(c1=O)C1(CCCC1)Cc1ccccc1-2 | -
N#C/C(=C\c1ccco1)C(=O)c1cccs1 | 57
O=C1NN(c2ccc(Cl)c(Cl)c2)C(=O)/C1=C/c1ccc(Cl)cc1Cl | -
Cc1ccc(-c2ccccc2)n1-c1cccc(C(=O)O)c1 | -
CC1C(=NC(=O)CSc2nnc(-c3ccccc3)n2-c2ccccc2)C(=O)N(c2ccccc2)N1C (stereo not given) | -
N#CC1C(=N)Oc2n[nH]c(-c3ccccc3)c2C1c1ccnc2ccccc12 (stereo not given) | -
CCN(CC)c1ccc(/C=C2\SC(=Nc3ccc(Cl)c(Cl)c3)NC2=O)o1 | 28.8
Cc1cc(C)n(-c2nc(N/N=C/c3cccs3)nc(Nc3ccccc3)n2)n1 | -
CCOc1cc(/C=C2\C(=O)NN(c3ccc(Cl)cc3)C2=O)c(Br)c(Br)c1O | 73.2
O=C(NN1C(=O)c2cc(I)ccc2NC1c1cc(Br)cc(Br)c1O)c1ccncc1 (stereo not given) | -
CCOc1cc(C(c2c(C)[nH][nH]c2=O)c2c(C)[nH][nH]c2=O)cc(Br)c1OCc1cccc2ccccc12 | 26
O=C1NN=C2N=C(C(F)(F)F)C=C(C(F)(F)F)C12 (stereo not given) | 97
SMILES | ROC1-CUL1 inh
CCC1=C(OC(C)=O)CC(c2ccccc2)N(C(C)=O)C1c1ccccc1 (stereo not given) | -
N#CC1CC(c2ccc(Br)cc2)=NN1c1c(F)c(F)c(Cl)c(F)c1F (stereo not given) | -
CC1=Nc2nc(CCCO)nn2C(c2ccc(Br)cc2)C1C(=O)Nc1ccccc1 (stereo not given) | -
Cc1cc(C(F)(F)F)n2nc(N)c(N=Nc3ccccc3)c2n1 | -
C/C(=N/Nc1nc(C)cc(=O)[nH]1)c1cccc(N)c1 | -
CC(/C=C1\SC(=S)N(c2ccc(C(=O)O)cc2)C1=O)=C\c1ccccc1 | 106
CCOC(=O)C1=NN(c2ccccc2)C(=O)/C1=C\c1ccc(F)cc1 | -
O=C1NC(=S)NC(=O)C1=Cc1ccc(-c2ccccc2Cl)o1 | -
CCOC(=O)c1c2c(n(C)c1CNC(C)C)C(=O)C(=O)c1ccc(Br)cc1-2 | 98
COc1cc(CNC(C)(C)CO)cc(Cl)c1OCC(N)=O | -
CCc1ccc(/C=C2\C(=O)NN(c3ccc(Cl)c(Cl)c3)C2=O)cc1 | 81
COC(=O)c1ccc2c(c1)C1C=CCC1C(c1ccc([N+](=O)[O-])cc1)N2 (stereo not given) | -
N#CC1C(=N)Oc2cc(O)c(C=Nc3cccc(F)c3)cc2C1c1ccco1 (stereo not given) | 48
CC(=O)N1/C(=C/c2ccccc2O)C(=O)c2cc(Br)ccc21 | -
CN(C)c1nc(NCc2ccccc2)nc(Nc2ccc(OC(F)(F)Cl)cc2)n1 | -
Cc1[nH]c2ccc(Br)cc2c1Sc1ccccc1 | -
O=C1NC(=O)C(N=Cc2ccccc2)C(=NCCO)N1 (stereo not given) | -
COC(=O)CC1C(=O)NCCN1C(=O)CCC1(Cc2ccc(-c3ccccc3)cc2)CCC(=O)N1 (stereo not given) | -
COc1ccc(C(=O)CSc2nc(-c3ccccc3)c(-c3ccccc3)[nH]2)cc1 | -
Cc1cc2c(cc1S(N)(=O)=O)NC(=O)CO2 | -
CC(C)=NNC(=O)C1CC1c1ccccc1 (stereo not given) | -
O=C(O)c1ccccc1N1C(=O)c2ccc3c4c(ccc(c24)C1=O)C(=O)N(c1ccccc1C(=O)O)C3=O | -
O=C(/C=C/c1cccnc1)c1ccc2c(c1)OCCO2 | 71
Cc1cccc(NC(=O)c2sc3nc4c(cc3c2N)CCCCC4)c1 | -
CCCN(Cc1ccco1)C(=O)Cn1ncc(N2CCOCC2)cc1=O | -
SMILES | ROC1-CUL1 inh
O=C(C(C(F)(F)F)C(F)(F)F)N1CCN(Cc2ccccc2)CC1 | 53
CCOC(=O)C1C(=O)NC(N2CCN(c3ccccn3)CC2)=NC1c1ccccc1 (stereo not given) | -
COc1ccc(C2=C(C#N)C(=S)N=C3CCCCCC32)cc1 (stereo not given) | -
CCCNCc1cc(OCC)c(OCCC)cc1Br | -
Cc1nn(-c2ccccc2)c(Cl)c1C1NC(=O)c2c(sc3c2CCN(Cc2ccccc2)C3)N1 (stereo not given) | -
O=C(NC(NC(=S)Nc1ccccc1I)C(Cl)(Cl)Cl)c1ccc(F)cc1 (stereo not given) | -
Cc1ccc(C)c(/C=C2\C(=O)ON=C2c2ccccc2)c1 | -
COc1cccc(C(C2C(=O)Oc3ccc(C)cc3C2=O)C2C(=O)Oc3ccc(C)cc3C2=O)c1 (stereo not given) | -
O=C1CCC(=O)N1c1cccc(Cl)c1 | -
CCN(CC)C(=O)C1CCCN(c2ncnc3c2cnn3-c2ccc(C)cc2C)C1 (stereo not given) | -
Cc1ccccc1-c1ncc(CN2CCc3onc(-c4ccccc4)c3C2)cn1 | -
COc1cccc(C(=O)Nc2ccccn2)c1 | -
Cc1ccccc1NC(=O)c1ccc(C2CCCN2)s1 (stereo not given) | -
Cc1nc(CC(=O)N2CCCC(Nc3cccc(F)c3)C2)cs1 (stereo not given) | -
Cc1ccc(NS(=O)(=O)c2ccc(NC(=O)c3ccc(Cl)cc3Cl)cc2)c(C)c1 | -
Cc1cccc(C2CC(c3ccc(F)cc3)=Nc3nc4ccccc4n32)c1 (stereo not given) | -
CC(C)(Oc1ccc(C2CCCCC2)cc1)C(=O)O | 66
O=[N+]([O-])c1ccc(N2CCCCC2)nc1 | -
CC1=NC(=O)CC(c2ccc(F)cc2F)C1C(=O)OC1CCCC1 (stereo not given) | -
N=C1c2ccsc2NC(=O)CN1O | -
O=C(Nc1cc(Cl)ncn1)NC1(C(F)(F)F)Oc2ccccc2O1 | -
COc1ccc(-c2cc(C(F)(F)F)n3nc(C(=O)NCc4ccco4)c(Br)c3n2)cc1 | 29
C1CCN(c2nc3nonc3nc2NCC2COCCO2)CC1 (stereo not given) | -
Cn1ccnc1CNC(=O)C1(N2CCCCC2)Cc2ccccc2C1 | -
COc1cccc(-c2cc(=O)n(-c3ccccc3)[nH]2)c1 | -
CCOC(=O)N/N=C1\CSCC1C(=O)OC (stereo not given) | -
Cc1ccc(C2C(C)C(N3CCC(C(=O)N4CCCCC4)CC3)NS2(=O)=O)cc1C (stereo not given) | -
CCc1ccc(OC)c(S(=O)(=O)N2CCN(c3ccc(F)cc3)CC2)c1 | -
